# In PubChem BioAssay (NCI):
# About 79,000 compounds went through this panel and 15% of them were active in at least one assay; those are over-represented in the sample as a whole. Values without a mark were called inactive. The source made the active and inactive calls. Cut-off read from the data, not from the text of the source: active = growth inhibition above about 70%; inactive = the rest.
# Legend:
# [1] = NCI Yeast Anticancer Drug Screen. Data for the rad52 strain (AID 147);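 note: 0% = growth of vehicle-treated control cultures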; conditions: S. cerevisiae rad52 mutant growth inhibition, active compounds read high
# Outline: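 Here a repair-compromised yeast strain receives each compound; its growth is then quantified and normalised to vehicle-only controls.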
# [2] = NCI Yeast Anticancer Drug Screen. Data for the wt1 strain (AID 149);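 note: 0% = growth of vehicle-treated wt1 cultures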; conditions: S. cerevisiae wt1 strain (SPY 50644) growth inhibition, active compounds read high
# Outline: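 Vehicle-normalised growth inhibition; strain wt1; compound exposure.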
# [3] = NCI Yeast Anticancer Drug Screen. Data for the rad50EPP+ strain (AID 151);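 note: 0% = growth of vehicle-treated control cultures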; conditions: S. cerevisiae rad50 mutant strain, active compounds read high
# Outline: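 Read-out is yeast growth inhibition relative to vehicle; cells used were the rad50EPP+ strain.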
# [4] = NCI Yeast Anticancer Drug Screen. Data for the mgt1 strain (AID 153); conditions: S. cerevisiae mgt1 mutant growth inhibition, active compounds read high
# Outline: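 Measured: inhibition of mgt1 yeast growth by compound, normalized to vehicle-treated cultures.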
# [5] = NCI Yeast Anticancer Drug Screen. Data for the rad50 strain (AID 155);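 note: 0% = growth of vehicle-only cultures of the same strain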; conditions: S. cerevisiae rad50 strain growth inhibition, active compounds read high
# Outline: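 A DNA repair-deficient yeast mutant serves as the test organism; compound-induced growth inhibition is calculated against vehicle-treated cells.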
# [6] = NCI Yeast Anticancer Drug Screen. Data for the mec2-1 strain (AID 157); conditions: S. cerevisiae mec2-1 strain, active compounds read high
# Outline: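 Using mec2-1 yeast: add compound, measure growth, express inhibition versus vehicle-treated cultures.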
# [7] = NCI Yeast Anticancer Drug Screen. Data for the rad14 strain (AID 159);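 note: 0% = growth of vehicle-treated control cultures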; conditions: S. cerevisiae rad14 strain growth inhibition, active compounds read high
# Outline: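 Vehicle-treated cultures served as the baseline for growth inhibition of a DNA repair-mutant yeast strain exposed to each compound.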
# [8] = NCI Yeast Anticancer Drug Screen. Data for the sgs1 mgt1 strain (AID 161);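 note: 0% = growth of cultures given vehicle only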; conditions: S. cerevisiae sgs1 mgt1 strain, active compounds read high
# Outline: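 Compounds are added to genetically altered yeast, and growth is compared with cultures given vehicle alone to give percent inhibition.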
# [9] = NCI Yeast Anticancer Drug Screen. Data for the CLN2oe strain (AID 163);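 note: 0% = growth of vehicle-only control cultures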; conditions: S. cerevisiae CLN2oe strain, active compounds read high
# Outline: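 Whole-cell yeast growth assay. A strain engineered for altered cell-cycle control received compound, and inhibition relative to vehicle-treated cultures was recorded.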
# [10] = NCI Yeast Anticancer Drug Screen. Data for the cln2 rad14 strain (AID 165);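 note: 0% = growth equal to vehicle treated cultures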; conditions: S. cerevisiae cln2 rad14 strain, active compounds read high
# Outline: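 Yeast strain cln2 rad14, bearing defects in cell cycle control and DNA repair, serves as the test system; values reflect growth inhibition compared with vehicle.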
# [11] = NCI Yeast Anticancer Drug Screen. Data for the bub3 strain (AID 167); conditions: S. cerevisiae bub3 mutant strain, active compounds read high
# Outline: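 Inhibition values come from growth of compound-treated mutant yeast normalised to vehicle-treated controls.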
# [12] = NCI Yeast Anticancer Drug Screen. Data for the wt2 strain (AID 169);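 note: 0% = growth of vehicle-treated yeast cultures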; conditions: S. cerevisiae wt2 strain growth inhibition, active compounds read high
# Outline: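 Treated yeast vs. vehicle-treated yeast: growth inhibition determined.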
# [13] = NCI Yeast Anticancer Drug Screen. Data for the mlh1 strain (AID 171);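 note: 0% = growth of vehicle-treated control cultures of the same strain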; conditions: S. cerevisiae mlh1 strain growth inhibition, active compounds read high
# Outline: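 A yeast strain with a defined genetic lesion serves as the test organism. Cultures receive compound or vehicle, and growth is measured.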
# [14] = NCI Yeast Anticancer Drug Screen. Data for the mlh1 rad18 strain (AID 175); conditions: S. cerevisiae mlh1 rad18 strain growth inhibition, active compounds read high
# Outline: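 Steps: expose repair-defective yeast to compound; measure growth; express inhibition against vehicle-treated controls.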
# [15] = NCI Yeast Anticancer Drug Screen. Data for the rad18 strain (AID 177); conditions: S. cerevisiae rad18 mutant growth inhibition, active compounds read high
# Outline: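 Measured value is growth inhibition of a yeast strain bearing a DNA repair alteration, referenced to vehicle-treated cells.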
# [16] = NCI Yeast Anticancer Drug Screen. Data for the sgs1 strain (AID 173);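 note: 0% = growth of vehicle-only control cultures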; conditions: S. cerevisiae sgs1 mutant, active compounds read high
# Outline: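 A genetically defined yeast mutant is incubated with the test compound, and its growth is compared to that of the same strain given vehicle.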
# [17] = at 5.0 µM (retest, dose inferred, filed as 0.5)
# [18] = at 50.0 µM (retest, dose inferred, filed as 5.0)
smiles,measurement,setting,value
COC1CCC(O)C(/C=C/[N+](=O)[O-])C1 (stereo unspecified),growth inhibition,[1]; at 1.2 µM,27%
same,growth inhibition,[1]; at 3.7 µM,81% (active)
same,growth inhibition,[1]; at 11.0 µM,99% (active)
same,growth inhibition,[1]; at 33.0 µM,99% (active)
same,growth inhibition,[1]; at 100.0 µM,99% (active)
same,growth inhibition,[2]; at 1.2 µM,3%
same,growth inhibition,[2]; at 3.7 µM,18%
same,growth inhibition,[2]; at 11.0 µM,99% (active)
same,growth inhibition,[2]; at 33.0 µM,99% (active)
same,growth inhibition,[2]; at 100.0 µM,99% (active)
same,growth inhibition,[3]; at 1.2 µM,6%
same,growth inhibition,[3]; at 3.7 µM,19%
same,growth inhibition,[3]; at 11.0 µM,56%
same,growth inhibition,[3]; at 33.0 µM,94% (active)
same,growth inhibition,[3]; at 100.0 µM,99% (active)
same,growth inhibition,[4]; at 1.2 µM,8%
same,growth inhibition,[4]; at 3.7 µM,63%
same,growth inhibition,[4]; at 11.0 µM,99% (active)
same,growth inhibition,[4]; at 33.0 µM,100% (active)
same,growth inhibition,[4]; at 100.0 µM,99% (active)
same,growth inhibition,[5]; at 1.2 µM,29%
same,growth inhibition,[5]; at 3.7 µM,83% (active)
same,growth inhibition,[5]; [17],50%
same,growth inhibition,[5]; at 11.0 µM,99% (active)
same,growth inhibition,[5]; at 33.0 µM,99% (active)
same,growth inhibition,[5]; [18],99% (active)
same,growth inhibition,[5]; at 50.0 µM,98.7% (active)
same,growth inhibition,[5]; at 100.0 µM,99% (active)
same,growth inhibition,[6]; at 1.2 µM,5%
same,growth inhibition,[6]; at 3.7 µM,42%
same,growth inhibition,[6]; [17],21%
same,growth inhibition,[6]; at 11.0 µM,100% (active)
same,growth inhibition,[6]; at 33.0 µM,99% (active)
same,growth inhibition,[6]; [18],100% (active)
same,growth inhibition,[6]; at 50.0 µM,99.6% (active)
same,growth inhibition,[6]; at 100.0 µM,99% (active)
same,growth inhibition,[7]; at 1.2 µM,7%
same,growth inhibition,[7]; at 3.7 µM,42%
same,growth inhibition,[7]; at 11.0 µM,99% (active)
same,growth inhibition,[7]; at 33.0 µM,99% (active)
same,growth inhibition,[7]; at 100.0 µM,99% (active)
same,growth inhibition,[8]; [17],67%
same,growth inhibition,[8]; [18],100% (active)
same,growth inhibition,[8]; at 50.0 µM,98.2% (active)
same,growth inhibition,[9]; at 1.2 µM,0%
same,growth inhibition,[9]; at 3.7 µM,15%
same,growth inhibition,[9]; at 11.0 µM,99% (active)
same,growth inhibition,[9]; at 33.0 µM,99% (active)
same,growth inhibition,[9]; at 100.0 µM,99% (active)
same,growth inhibition,[10]; [17],17%
same,growth inhibition,[10]; [18],99% (active)
same,growth inhibition,[10]; at 50.0 µM,89.8% (active)
same,growth inhibition,[11]; at 1.2 µM,4%
same,growth inhibition,[11]; at 3.7 µM,32%
same,growth inhibition,[11]; [17],79% (active)
same,growth inhibition,[11]; at 11.0 µM,99% (active)
same,growth inhibition,[11]; at 33.0 µM,99% (active)
same,growth inhibition,[11]; [18],100% (active)
same,growth inhibition,[11]; at 50.0 µM,98.7% (active)
same,growth inhibition,[11]; at 100.0 µM,99% (active)
same,growth inhibition,[12]; at 1.2 µM,9%
same,growth inhibition,[12]; at 3.7 µM,66%
same,growth inhibition,[12]; at 11.0 µM,99% (active)
same,growth inhibition,[12]; at 33.0 µM,99% (active)
same,growth inhibition,[12]; at 100.0 µM,99% (active)
same,growth inhibition,[13]; at 1.2 µM,13%
same,growth inhibition,[13]; at 3.7 µM,79% (active)
same,growth inhibition,[13]; at 11.0 µM,99% (active)
same,growth inhibition,[13]; at 33.0 µM,99% (active)
same,growth inhibition,[13]; at 100.0 µM,100% (active)
same,growth inhibition,[14]; [17],79% (active)
same,growth inhibition,[14]; [18],99% (active)
same,growth inhibition,[14]; at 50.0 µM,98.2% (active)
same,growth inhibition,[15]; at 1.2 µM,12%
same,growth inhibition,[15]; at 3.7 µM,65%
same,growth inhibition,[15]; at 11.0 µM,99% (active)
same,growth inhibition,[15]; at 33.0 µM,99% (active)
same,growth inhibition,[15]; at 100.0 µM,99% (active)
COc1ccc(/C=C/c2sc3ccccc3[n+]2CCCCI)cc1OC,growth inhibition,[1]; at 1.2 µM,-8%
same,growth inhibition,[1]; at 3.7 µM,1%
same,growth inhibition,[1]; at 11.0 µM,-2%
same,growth inhibition,[1]; at 33.0 µM,55%
same,growth inhibition,[1]; at 100.0 µM,94% (active)
same,growth inhibition,[2]; at 1.2 µM,-84%
same,growth inhibition,[2]; at 3.7 µM,-3%
same,growth inhibition,[2]; at 11.0 µM,-6%
same,growth inhibition,[2]; at 33.0 µM,33%
same,growth inhibition,[2]; at 100.0 µM,89% (active)
same,growth inhibition,[3]; at 1.2 µM,-5%
same,growth inhibition,[3]; at 3.7 µM,-2%
same,growth inhibition,[3]; at 11.0 µM,-4%
same,growth inhibition,[3]; at 33.0 µM,0%
same,growth inhibition,[3]; at 100.0 µM,-3%
same,growth inhibition,[4]; at 1.2 µM,0%
same,growth inhibition,[4]; at 3.7 µM,-1%
same,growth inhibition,[4]; at 11.0 µM,-4%
same,growth inhibition,[4]; at 33.0 µM,76% (active)
same,growth inhibition,[4]; at 100.0 µM,98% (active)
same,growth inhibition,[5]; at 1.2 µM,-2%
same,growth inhibition,[5]; at 3.7 µM,-3%
same,growth inhibition,[5]; [17],-11%
same,growth inhibition,[5]; at 11.0 µM,-7%
same,growth inhibition,[5]; at 33.0 µM,48%
same,growth inhibition,[5]; [18],20%
same,growth inhibition,[5]; at 50.0 µM,74.9% (active)
same,growth inhibition,[5]; at 100.0 µM,93% (active)
same,growth inhibition,[6]; at 1.2 µM,-6%
same,growth inhibition,[6]; at 3.7 µM,-6%
same,growth inhibition,[6]; [17],-16%
same,growth inhibition,[6]; at 11.0 µM,-11%
same,growth inhibition,[6]; at 33.0 µM,64%
same,growth inhibition,[6]; [18],56%
same,growth inhibition,[6]; at 50.0 µM,81.4% (active)
same,growth inhibition,[6]; at 100.0 µM,95% (active)
same,growth inhibition,[7]; at 1.2 µM,-2%
same,growth inhibition,[7]; at 3.7 µM,-3%
same,growth inhibition,[7]; at 11.0 µM,-7%
same,growth inhibition,[7]; at 33.0 µM,84% (active)
same,growth inhibition,[7]; at 100.0 µM,98% (active)
same,growth inhibition,[8]; [17],-9%
same,growth inhibition,[8]; [18],29%
same,growth inhibition,[8]; at 50.0 µM,95.2% (active)
same,growth inhibition,[9]; at 1.2 µM,-7%
same,growth inhibition,[9]; at 3.7 µM,-7%
same,growth inhibition,[9]; at 11.0 µM,-8%
same,growth inhibition,[9]; at 33.0 µM,-10%
same,growth inhibition,[9]; at 100.0 µM,68%
same,growth inhibition,[10]; [17],36%
same,growth inhibition,[10]; [18],54%
same,growth inhibition,[10]; at 50.0 µM,29.6%
same,growth inhibition,[11]; at 1.2 µM,-4%
same,growth inhibition,[11]; at 3.7 µM,-8%
same,growth inhibition,[11]; [17],0%
same,growth inhibition,[11]; at 11.0 µM,-2%
same,growth inhibition,[11]; at 33.0 µM,1%
same,growth inhibition,[11]; [18],97% (active)
same,growth inhibition,[11]; at 50.0 µM,91.8% (active)
same,growth inhibition,[11]; at 100.0 µM,85% (active)
same,growth inhibition,[12]; at 1.2 µM,-3%
same,growth inhibition,[12]; at 3.7 µM,-3%
same,growth inhibition,[12]; at 11.0 µM,-6%
same,growth inhibition,[12]; at 33.0 µM,26%
same,growth inhibition,[12]; at 100.0 µM,97% (active)
same,growth inhibition,[13]; at 1.2 µM,-2%
same,growth inhibition,[13]; at 3.7 µM,-4%
same,growth inhibition,[13]; at 11.0 µM,-6%
same,growth inhibition,[13]; at 33.0 µM,66%
same,growth inhibition,[13]; at 100.0 µM,97% (active)
same,growth inhibition,[16]; at 1.2 µM,1%
same,growth inhibition,[16]; at 3.7 µM,4%
same,growth inhibition,[16]; at 11.0 µM,-2%
same,growth inhibition,[16]; at 33.0 µM,84% (active)
same,growth inhibition,[16]; at 100.0 µM,97% (active)
same,growth inhibition,[14]; [17],-9%
same,growth inhibition,[14]; [18],46%
same,growth inhibition,[14]; at 50.0 µM,95.6% (active)
same,growth inhibition,[15]; at 1.2 µM,-3%
same,growth inhibition,[15]; at 3.7 µM,0%
same,growth inhibition,[15]; at 11.0 µM,9%
same,growth inhibition,[15]; at 33.0 µM,86% (active)
same,growth inhibition,[15]; at 100.0 µM,96% (active)
